smiles,measurement,setting,value
CN(C)C(=O)/C(C#N)=C/c1ccc(-c2nc3cnc4[nH]ccc4c3n2C2CCCCC2)o1 [FM-381],Kinases covered,JAK1,JAK1
same,Kinases covered,JAK3,JAK3
Cc1cc(O)cc(C)c1/C=C/c1cncc(C(N)=O)c1 [GW435821X],Kinases covered,IKBKE,IKBKE
CN(C)C/C=C/C(=O)Nc1ccc(C(=O)Nc2cccc(Nc3ncc(Cl)c(-c4c[nH]c5ccccc45)n3)c2)cc1 [THZ1],Kinases covered,IGF1R,IGF1R
same,Kinases covered,INSR,INSR
COc1cc2ncnc(Nc3cccc(Cl)c3F)c2cc1O[C@H]1CC[C@H]([C@@H]2NCCNC2=O)CC1 [BI00133844],Kinases covered,HCK,HCK
COc1cc(N2CCN(C(C)C)CC2)ccc1Nc1nc(Nc2ccc(F)cc2C(=O)NC[C@@H](O)CO)c2cc[nH]c2n1 [GSK1392956A],Kinases covered,IGF1R,IGF1R
same,Kinases covered,INSR,INSR
COc1ccc(CSc2nnc(-c3ccc4ncsc4c3)o2)cc1C(F)(F)F [TPKI-91],Kinases covered,GSK3B,GSK3B
c1ccc(-c2cc3ccncc3cc2OC2CCNCC2)cc1 [GSK1122999],Kinases covered,IKBKB,IKBKB
CCCc1cc(N2CCCN(C)CC2)nc2sc3c(N)ncnc3c12 [BI00604564],Kinases covered,Haspin,Haspin
O=C(Nc1n[nH]c2nc(-c3ccc(O)cc3)c(Br)cc12)C1CC1 [SB-725317],Kinases covered,GSK3B,GSK3B
CCc1cc(Nc2nccc(-c3c(-c4ccc(OC)c(C(=O)Nc5c(F)cccc5F)c4)nc4ccccn34)n2)c(OC)cc1N1CCC(N2CCN(S(C)(=O)=O)CC2)CC1 [GSK1904529],Kinases covered,IGF1R,IGF1R
same,Kinases covered,INSR,INSR
CCC(NN(C)C)=C1C(=O)Nc2ccc(C(C)=O)cc21 [BI00036838],Kinases covered,GSK3B,GSK3B
same,Kinases covered,ICK,ICK
Cc1nnc(-c2ccc3occ(-c4ccc(S(C)=O)cc4)c3c2)[nH]1 (stereo not shown) [TPKI-85],Kinases covered,GSK3B,GSK3B
COc1ccc2c(-c3ccnc(Nc4cccc(OC(F)(F)F)c4)n3)cnn2n1 [GW810372X],Kinases covered,GSK3B,GSK3B
same,Kinases covered,HIPK1,HIPK1
COC[C@@H](C)N[C@H]1CC[C@H](Nc2cc(-c3cccc(NCC4(C#N)CCOCC4)n3)c(Cl)cn2)CC1 [NVP-2],Kinases covered,HIPK4,HIPK4
same,Kinases covered,IRAK1,IRAK1
CNC(=O)c1c(F)cccc1Nc1nc(Nc2cc3c(cc2OC)CCN3C(=O)CN(C)C)nc2[nH]ccc12 [GSK1838705],Kinases covered,IGF1R,IGF1R
same,Kinases covered,IRR,IRR
NC(=O)c1cccnc1COc1cc(-c2ccc(N3CCOCC3)nc2)cc2ncccc12 [BI01125081],Kinases covered,JAK2,JAK2
Cl.O=C1Nc2ccc(-c3cccnc3)cc2C1=Cc1cc(Br)c(O)c(Br)c1 [GW429374A],Kinases covered,IKBKE,IKBKE
Cc1cc(NC(=O)c2cccc(NC(=O)/C=C/CN(C)C)c2)ccc1Nc1nccc(-c2cccnc2)n1 [JNK-IN-7],Kinases covered,ICK,ICK
same,Kinases covered,IRAK1,IRAK1
same,Kinases covered,JNK1,JNK1
same,Kinases covered,JNK2,JNK2
COc1cc2ncnc(Nc3ccc(F)c(Cl)c3)c2cc1O[C@H]1CC[C@H](N)CC1 [BIBW3133BS],Kinases covered,IRAK1,IRAK1
COc1cc(C)c(N(C)C(=O)CN(C)C)cc1Nc1nc(Nc2cccc(F)c2C(N)=O)c2cc[nH]c2n1 [GSK2219385],Kinases covered,IGF1R,IGF1R
same,Kinases covered,INSR,INSR
C[C@@H]1CCN(C(=O)CO)C[C@@H]1N(C)c1ncnc2[nH]ccc12 [PFE-PKIS 34],Kinases covered,JAK2,JAK2
same,Kinases covered,JAK3,JAK3
CC(C)COC(=O)c1ccc2c(c1)/C(=C/Nc1ccc(S(N)(=O)=O)cc1)C(=O)N2 [GW416981X],Kinases covered,IKKE,IKKE
CCOc1ccc2c(-c3ccnc(Nc4cccc(C(F)(F)F)c4)n3)cnn2n1 [GW811761X],Kinases covered,HIPK2,HIPK2
same,Kinases covered,HIPK3,HIPK3
COc1cc(/C=N/Nc2ncnc3[nH]ncc23)ccc1O [GW578748X],Kinases covered,IKBKE,IKBKE
COc1cc(C=NNc2ncnc3c2cnn3-c2ccccc2)ccc1O [GW513184X],Kinases covered,GSK3B,GSK3B
COc1cc(Nc2nccc(N3CCC(NC(=O)C4COc5ccccc5O4)C3)n2)cc(OC)c1OC (stereo not shown) [GSK1379761],Kinases covered,JAK2,JAK2

# From publication PMC7826789 (International Journal of Molecular Sciences, 2021)
